Only some compounds are listed: those with a hit (about 3.4% of all), similar ones and a draw of the others.
TEAD-YAP block: TEAD-YAP interaction inhibition. 640,000 compounds, 1.4% hits. HEK-TIYL cells, TEAD-Gal4/YAP UAS-luciferase luminescence. inhibition, % at 9.12 µM; in the data active = inhibition above about 32%
FBW7 activator: human FBW7 E3 ligase activation, primary screen; AlphaScreen FBW7–phospho-cyclin E peptide binding, activator screen; AID 1259310; normalized activity (activation), % at 26.1 µM; Q969H0; 650,000 compounds, 0.13% hits; in the data active = normalized activity above about 1.9%;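 also: purified mutant Fbw7 with reduced substrate affinity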
MITF inh: blocks human microphthalmia-associated transcription factor | O75030 | AlphaScreen MITF homodimerization, bead proximity signal | inhibition, % at 2.6 µM | 650,000 compounds, 0.91% hits; in the data active = inhibition above about 50%
Target sequence (O75030 whole entry, looked up): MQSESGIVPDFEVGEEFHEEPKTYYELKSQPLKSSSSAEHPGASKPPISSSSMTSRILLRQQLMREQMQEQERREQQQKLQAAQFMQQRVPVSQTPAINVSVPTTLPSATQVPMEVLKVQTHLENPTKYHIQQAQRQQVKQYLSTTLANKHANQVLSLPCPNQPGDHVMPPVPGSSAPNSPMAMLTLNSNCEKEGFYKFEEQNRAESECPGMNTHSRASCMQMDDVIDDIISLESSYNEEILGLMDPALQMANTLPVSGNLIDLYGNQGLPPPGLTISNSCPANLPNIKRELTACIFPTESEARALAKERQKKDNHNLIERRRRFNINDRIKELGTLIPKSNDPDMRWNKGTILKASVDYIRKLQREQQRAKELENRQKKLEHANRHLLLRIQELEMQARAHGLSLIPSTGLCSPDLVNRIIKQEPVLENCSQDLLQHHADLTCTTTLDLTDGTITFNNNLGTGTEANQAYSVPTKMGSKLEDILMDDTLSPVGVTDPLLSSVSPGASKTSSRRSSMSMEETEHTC
GPR151 ag: human GPR151 activation; Q8TDV0; PathHunter beta-arrestin GPR151 cells, luminescence; activation, % at 11.2 µM; 650,000 compounds, 1% hits; AID 1508602; in the data active = activation above about 4.9%
Of the large screens only hits and unclear results are named; the others gave an inactive call.

Cc1ccc(C2C(C#N)=C(N)Oc3c2ccc2cccnc32)cc1 (stereo not drawn)	TEAD-YAP block 37.4
COC(=O)C1=NNC(C(=O)c2ccccc2)C1c1ccccc1 (stereo not drawn)	none
O=C(CCSc1ccccc1)Nc1nc(-c2ccccn2)cs1	none
CCOc1cccc(/C=N\NC(=O)c2cccnc2)c1O	MITF inh 59
CCOC(=O)N1CCc2c(sc(NC(=O)c3ccccc3[N+](=O)[O-])c2C#N)C1	TEAD-YAP block 53
NNc1nc(-c2ccc(O)c(O)c2)cs1	MITF inh 103
COc1cc(OC)cc(C(=O)N2CCN(c3cccc(C)c3C)CC2)c1	TEAD-YAP block 46.8
COC(=O)[C@H]1CN(C(=O)CCn2cncn2)C[C@@H]1c1ccc(F)cc1	none
Cc1ccc2cc(C#N)c(NCCNC(=O)c3ccc(F)cc3F)nc2c1	none
O=C(COC(=O)c1ccccc1Cl)Nc1ccccc1N1CCOCC1	none
Cc1cc(Cl)c(S(=O)(=O)N2CCSCC2)cc1OCC(=O)NC1CCCCC1	TEAD-YAP block 38
COc1ccc(CC(=O)N2CCC3(CC2)OCc2cc(Cl)ccc2O3)cc1OC	TEAD-YAP block 61
O=C1OC(/C=C/c2cccc(Cl)c2Cl)=NC/1=C\c1ccccc1Cl	none
Cc1ccc(NC(=O)CN(c2cccc(C(F)(F)F)c2)S(=O)(=O)c2ccccc2)c(C)c1	none
Cc1ccnc(NC(=O)C(C)N2Cc3ccccc3C2=O)c1 (stereo not drawn)	TEAD-YAP block 89.4
COc1ccc(C)cc1NS(=O)(=O)c1cccc(C(=O)O)c1	FBW7 activator 1.9
CCn1c(SC)nnc1C1CCN(CC(=O)Nc2ccc3c(c2)CCC3)CC1	none
COc1ccc(C(=O)C[n+]2cccc(Br)c2)cc1	none
CC(=O)N1CCSc2cc(S(=O)(=O)Nc3ccc(C(C)C)cc3)ccc21	none
Cc1nn(-c2nc3ccccc3[nH]2)c(=O)c2ccccc12	TEAD-YAP block 97
O=C(Nc1ccc(-c2ccc(NC(=O)c3ccc(Cl)cc3)cc2)cc1)c1ccc(Cl)cc1	FBW7 activator 39
COc1ccc(C(c2ccc3cccnc3c2O)N2CCOCC2)cc1 (stereo not drawn)	TEAD-YAP block 80
CC(=O)c1cccc(-c2nc(NCCN3CCOCC3)c3ncn(Cc4ccc(C(F)(F)F)cc4)c3n2)c1	none
Cc1cc(C)nc(N/N=C/c2cc(Br)cc(Br)c2O)n1	none
Oc1ccccc1/C=N/N1CCN(Cc2ccc(Cl)cc2)CC1	none
O=c1[nH]c(/C=C/c2ccc3c(c2)OCO3)nc2ccccc12	TEAD-YAP block 56
CCCCCN1/C(=C\C=C\c2n(CCCC)c3cc(Cl)c(Cl)cc3[n+]2CCCCC)N(CCCC)c2cc(Cl)c(Cl)cc21	TEAD-YAP block 43.9
CCN1/C(=C/c2cc[n+](C)cc2)C=Cc2cc(OC)ccc21	none
O=C1CCCN1CCCNc1nc(NC2CC2)c2ncn(-c3ccccc3)c2n1	TEAD-YAP block 42
CCN(CC)C(=O)C1CCCN(c2nc(Nc3ccccc3)c3[nH]cnc3n2)C1 (stereo not drawn)	TEAD-YAP block 48.1
c1ccc(-c2ccc(CN3CCSCC3)cc2)cc1	none
CCN1CCN(c2c(Cl)cccc2NC(=O)c2ccc(Cl)s2)CC1	none
O=C(COc1ccc(Br)cc1Cl)N1CCCCC1	none
Cc1cc(NC(=O)c2ccc3c(c2)OCCO3)no1	TEAD-YAP block 79
COc1cc(/C=N/NC(=O)c2cccc(NC(=O)c3ccc(C)cc3)c2)cc(OC)c1OC	none
O=C(COC(=O)c1ccccc1)NC1CC1	none
O=C(Nc1ccc(Cl)cc1)C(=O)c1c(O)[nH]c2ccccc12	none
CCN(CC)c1nc(Nc2ccccc2)nc(Nc2nc3ccccc3n2C)n1	none
O=C1CCCN1c1ccc(S(=O)(=O)Oc2cccc([N+](=O)[O-])c2)cc1	TEAD-YAP block 52.0
CCS(=O)(=O)N1CCN(Cc2cc(Br)ccc2O)CC1	MITF inh 54.2
COc1ccc(NS(=O)(=O)c2cc(C)ccc2OC)cc1OC	none
CCOC(=O)c1sc(NC(=O)c2ccco2)c(SC#N)c1C	TEAD-YAP block 34
Cc1noc(/C=C/c2ccco2)c1S(=O)(=O)N1CCC(C(=O)Nc2nccs2)CC1	MITF inh 58
COc1cccc(C2CC(c3c(O)cc(C)oc3=O)=NCCS2)c1OC (stereo not drawn)	TEAD-YAP block 42.4
c1ccc(-n2cnc3c(Nc4ccc5c(c4)OCO5)nc(Nc4ccc5ncccc5c4)nc32)cc1	FBW7 activator 7.1
O=C(NCCc1nnc2n1CCN(C/C=C/c1ccccc1)CC2)C1CCC1	none
COC(=O)c1cc(NC(=O)CCS(=O)(=O)c2ccc(OC)cc2)cc(C(=O)OC)c1	none
COc1cccc(Nc2c(-c3ccc(C)c(C)c3)c(=O)c2=O)c1	TEAD-YAP block 49
CN(C)S(=O)(=O)c1ccc(C(=O)NC(=S)Nc2ccc(-c3nc4ccccc4[nH]3)cc2)cc1	FBW7 activator 3.9
Cc1onc(-c2ccccc2Cl)c1C(=O)Nc1ccccc1C(=O)Nc1ccccc1	TEAD-YAP block 32.5
CC(=O)Nc1ccc(Nc2nc(-c3c(C)nn(C)c3C)nc3c2ncn3CCN2CCCC2=O)cc1	none
COc1ccccc1Nc1ncc(C(=O)NCCC(C)C)c2ccccc12	none
CCN1CCN(C(c2ccc3ncccc3c2)c2nnnn2C(C)(C)C)CC1 (stereo not drawn)	none
CCc1ccc(C(=O)/C=C/Nc2ccccc2O)cc1	TEAD-YAP block 38.6
O=C(COc1ccccc1)Nc1ccc(N2CCC(NCCN3CCNC3=O)CC2)cc1	none
Cc1cccc(C(=O)Nc2ccc3nc(SCC(=O)Nc4c(C)n(C)n(-c5ccccc5)c4=O)sc3c2)c1	none
CCOC(=O)C1CCCCN1Cc1ccc(OC)c(C)c1C (stereo not drawn)	none
Cc1c(Nc2ccc(/C=C3\C(=O)Nc4ccccc43)cc2)c(=O)n(-c2ccccc2)n1C	TEAD-YAP block 54
O=C(Nc1ccccn1)c1ccc(-c2ccccc2)cc1	TEAD-YAP block 74.7
COc1ccc(NC(=O)CC2C(=O)N(c3ccc(F)cc3)C(=S)N2CCc2ccc(OC)c(OC)c2)cc1 (stereo not drawn)	none
C[C@H](NC(=O)N1CCC2(CC1)NCCc1c2[nH]c2ccc(Cl)cc12)c1ccccc1	TEAD-YAP block 37
Cc1nc(SCC(=O)Nc2nc3ccccc3s2)c(C#N)c(C)c1C	TEAD-YAP block 95
Cc1cccc(-n2nnnc2Sc2ccc([N+](=O)[O-])c3cnccc23)c1	TEAD-YAP block 46
COc1ccc2c(c1)CC(C(=O)Nc1cc3cc(-c4ccncc4)ccc3cn1)CO2 (stereo not drawn)	TEAD-YAP block 59
COc1ccc(-c2nc(C(N)=O)c3[nH]c(=O)n(-c4cccc(C)c4)c3n2)cc1O	TEAD-YAP block 63.8
CCOC(=O)N1CCc2c(sc(NC(=O)/C=C/c3ccccc3Cl)c2C#N)C1	none
COc1cc(/C=C2/N=C(c3ccccc3Cl)OC2=O)ccc1OC(C)=O	none
Nc1ncnc(N2CCCC2)c1[N+](=O)[O-]	TEAD-YAP block 33
O=C(Cn1nnc(-c2ccc(N3CCOCC3)cc2)n1)NCc1cccs1	none
C/C=C(\C)CN1CCc2c(C(=O)OC)c(OCCCc3cccnc3)cc(=O)n2CC1	none
CCOc1cc(C#N)c(NC(=O)c2ccco2)cc1OCC	TEAD-YAP block 52
COc1ccccc1N1CCN(C(=O)COc2cccc(C)c2C)CC1	none
O=C(O)C1C2CC=CC2c2cc(Oc3ccccc3)cc3c2N1CC1CC=CC31 (stereo not drawn)	FBW7 activator 2.3
O=C(O)c1cc(Br)cc2c1N[C@@H](c1ccc(F)cc1)[C@H]1CC=C[C@@H]21	MITF inh 79
COc1ccc2cc(S(=O)(=O)c3ccc(C)cc3)c(=O)oc2c1	none
COC(=O)c1cnn2c(C)c(Cc3ccc(C)cc3)c(C)nc12	TEAD-YAP block 43
COc1ccccc1N1CCN(C(=O)c2ncoc2-c2ccccc2C(F)(F)F)CC1	TEAD-YAP block 51.1

Screens: PubChem, The Scripps Research Institute Molecular Screening Center
